# Data: PubChem BioAssay (EPA / NIEHS)
# The source made the active and inactive calls. The calls were made as follows: active = hit-call score of the fitted dose curve at least 0.9, where 1 is the maximum; inactive = score below 0.9.
# Assay: ATG_M_19_CIS: Attagene CIS-FACTORIAL HepG2 Assay for M19 Transcription Factor (Internal Marker) (AID 2282939)
# Settings: HepG2 Attagene CIS-FACTORIAL M19 internal marker reporter; actives raise or lower the signal
# In short: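 In this multiplexed cell assay, transiently transfected HepG2 reporter units report endogenous transcription-factor activity; after 24 hours of treatment, labelled reporter cDNA fragments are quantified by capillary electrophoresis and fitted bidirectionally against DMSO.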
row,Structure (SMILES),outcome
1,CCCSP(=S)(OCC)Oc1ccc(Cl)cc1Cl (stereo not drawn),inactive
2,CCC[CH2][Sn]([CH2]CCC)([CH2]CCC)[CH2]CCC,inactive
3,Cc1cc(Cl)ccc1O,inactive
4,O=[N+]([O-])c1cccc2ccccc12,inactive
5,ClCCCCl,inactive
6,CNC(=O)CSP(=O)(OC)OC,inactive
7,N#Cc1ccccc1N,inactive
8,Cc1ccc2nc3sc(=O)sc3nc2c1,inactive
9,O=C(O)c1cc(I)cc(I)c1I,inactive
10,O=C(NC(=O)c1c(F)cccc1F)Nc1cc(Cl)c(F)c(Cl)c1F,inactive
11,CCN(CCO)CCO,inactive
12,C1CN2CCN1CC2,inactive
13,C=C(C)[C@@H]1CC=C(C=O)CC1,inactive
14,CC1(C)[C@H](/C=C2\CCSC2=O)[C@@H]1C(=O)OCc1coc(Cc2ccccc2)c1,inactive
15,O=c1nc(O)n(Cl)c(=O)n1Cl,inactive
16,[F][Sn]([c]1ccccc1)([c]1ccccc1)[c]1ccccc1,inactive
17,O=C1C[C@@H]2OCC=C3CN4CC[C@]56c7ccccc7N1[C@H]5[C@H]2[C@H]3C[C@H]46,inactive
18,C=CC(=O)NC(C)(C)CC(C)=O,inactive
19,OCCCCO,inactive
20,N#CS,inactive
21,OC(c1ccc(Cl)cc1)(c1ccc(Cl)cc1)c1cccnc1,inactive
22,O=[N+]([O-])c1ccccc1O,inactive
23,CCOc1cc(C=O)ccc1O,inactive
24,C=CCOC(F)(C(F)(F)F)C(F)(F)F,inactive
25,Cc1cc(Cl)ccc1OC(C)C(=O)O (stereo not drawn),inactive
26,Brc1ccc(Br)cc1,inactive
27,CNC(=O)N(C)c1nc2ccccc2s1,inactive
28,O=[N+]([O-])c1cc([As](=O)(O)O)ccc1O,inactive
